HP1b binding inh: HTS for Inhibitors of HP1-beta Chromodomain Interactions with Methylated Histone Tails; AlphaScreen HP1-beta / biotin-H3K9me3 peptide binding; Potency, µM (top dose mostly 114 µM), actives largely listed as inhibitors; 0.56% of 390,000 active; note: nearly all actives have a fitted effect of over 70% in size
Target sequence (P83916 whole entry, looked up): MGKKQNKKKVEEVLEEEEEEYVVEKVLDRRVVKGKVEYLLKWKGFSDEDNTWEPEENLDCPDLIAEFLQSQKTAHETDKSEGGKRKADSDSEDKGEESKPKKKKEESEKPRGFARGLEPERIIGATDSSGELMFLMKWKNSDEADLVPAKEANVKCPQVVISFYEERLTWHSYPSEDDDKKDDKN
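AlphaScreen: HP1-beta (50 nM) preformed 30 min with biotin-H3(1-18)K9me3 peptide (50 nM) in PBS pH 7.4, 0.01% Tween-20. Compound added for 30 min at RT, then streptavidin donor/nickel chelate acceptor beads (10 ug/mL) for 30 min.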
BAZ2B inh: qHTS Assay for Inhibitors of BAZ2B; Bromodomain adjacent to zinc finger domain protein 2B (Homo sapiens), Q9UIF8; AlphaScreen BAZ2B-H3K14Ac peptide displacement; Potency, µM (top dose mostly 114 µM), most hits filed as inhibitors; 4.4% of 360,000 active; AID 504333, 2011; note: nearly all actives have a fitted effect of over 60% in size
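Multi-concentration screen (max 110 uM) measuring displacement of acetylated histone H3 peptide from BAZ2B by AlphaScreen, using 50 nM protein, 50 nM peptide and 10 ug/mL streptavidin donor plus Ni-chelate acceptor beads.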
PLK1 PBD block: qHTS for Inhibitors of PLK1-PDB (polo-like kinase 1 - polo-box domain): Primary Screen. Serine/threonine-protein kinase PLK1 (Homo sapiens), P53350. Plk1 PBD binding of FITC phosphopeptide, fluorescence polarization. Potency, µM, actives largely listed as inhibitors. 2.8% of 360,000 active. AID 720504, 2013; note: series mostly up to about 57 µM; nearly all actives have a fitted effect of over 65% in size
G9a block: qHTS Assay for Inhibitors of Histone Lysine Methyltransferase G9a; Potency, µM (highest dose often 102 µM), actives largely listed as inhibitors; G9a H3K9 monomethylation, AlphaScreen, 2 h; 8.8% of 350,000 active; note: nearly all actives have a fitted effect of over 75% in size
Target sequence (Q96KQ7 913-1193 limits assumed): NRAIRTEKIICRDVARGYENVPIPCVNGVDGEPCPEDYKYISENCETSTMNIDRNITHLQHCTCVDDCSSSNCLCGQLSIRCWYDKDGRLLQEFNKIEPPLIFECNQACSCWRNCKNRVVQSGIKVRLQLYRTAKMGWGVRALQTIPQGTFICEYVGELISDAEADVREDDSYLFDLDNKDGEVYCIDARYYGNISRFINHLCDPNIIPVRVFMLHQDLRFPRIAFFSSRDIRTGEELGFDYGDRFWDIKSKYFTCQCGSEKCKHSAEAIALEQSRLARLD
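Quantitative HTS format: methyltransferase activity on a biotin-tagged H3K9 peptide is measured by AlphaScreen, using a rabbit anti-monomethyl-H3K9 antibody with streptavidin donor and anti-IgG acceptor beads. Final levels are 20 nM enzyme, 500 nM peptide, 20 uM SAM; 2 h RT.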
JMJD2A Tudor inh: qHTS Assay for Inhibitors of JMJD2A-Tudor Domain | Lysine-specific demethylase 4A (Homo sapiens), O75164 | AlphaScreen JMJD2A-Tudor / H3K4me3 peptide binding | Potency, µM (series often up to 114 µM), actives largely listed as inhibitors | 4.4% of 390,000 active; note: nearly all actives have a fitted effect of over 50% in size
12-LOX inh: Primary qHTS assay for inhibitors of human arachidonate 12S-lipoxygenase (ALOX12): Round 2 | purified 12hLO, xylenol orange hydroperoxide absorbance | Potency, µM (doses to about 108 µM), actives largely listed as inhibitors | 1.1% of 580,000 active | AID 1671190, 2021
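Purified human 12hLO (150 nM final) in 25 mM Hepes, 0.01% Triton X-100, pH 7.0 was preincubated 15 min at room temperature with compound. Then 40 uM arachidonic acid was added, 30 min. Hydroperoxide was read by Fe-XO absorbance ratio 573/405 nm.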
Numbers stand for hits; – = inactive; ? = inconclusive; · = no result given; [ ] = another dose, or the depositor's remark. Shown are actives, neighbours in structure and some others; about 9% of the full set was active somewhere. Calls come from the whole dose curve; as a rule, active = well fitted curve in the direction sought with a large enough effect; inconclusive = small, poorly fitted or top-dose-only effect, or another doubt; inactive = no such curve, though single readings can be large; an effect the other way counts as inactive or inconclusive.

SMILES	HP1b binding inh	BAZ2B inh	PLK1 PBD block	G9a block	JMJD2A Tudor inh	12-LOX inh
O=C(Nc1ccc(N2CCOCC2)c(S(=O)(=O)Nc2ccc(Cl)cc2)c1)c1ccc(=O)[nH]n1	–	·	–	·	?	?
COCCn1c(CO)nnc1C1CC(NC(=O)Cc2nc(C)sc2C)C1 (stereo unspecified)	·	·	·	·	·	–
Cc1onc(-c2ccccc2)c1-c1nnc(CSc2nnnn2C(C)C)o1	·	·	·	·	·	–
C[C@H](NC(=O)[C@@H]1Cc2ccccc2CN1)C(=O)NC[C@H]1CC[C@H](C(=O)O)CC1	–	–	–	–	–	?
Cc1ccc(/C=C/C2=NN(Cc3ccccc3)C(=O)CC2)cc1	–	–	–	–	–	–
CCOc1ccccc1NC(=O)c1c(NCc2sccc2C)sc2c1CCCCC2	–	?	·	10µM	?	?
CCC1C(=O)N(c2nc(C)cc(C)n2)N=C1C (stereo unspecified)	–	?	–	20µM	11.2µM	–
CC(=O)Nc1ccc(NC(=O)C2CCCN2S(=O)(=O)c2ccc3c(c2)CCCC(=O)N3)cc1 (stereo unspecified)	–	?	·	?	–	–
CC(=O)N1C(C(=O)O)Cc2c([nH]c3ccccc23)C1(C)C (stereo unspecified)	–	–	–	–	–	–
C#CCSc1nnc(CNS(=O)(=O)c2ccc(Br)cc2)n1C	–	–	–	–	–	–
c1csc(C2Nc3ccccc3-c3nc4ccccc4n32)c1 (stereo unspecified)	–	–	–	–	–	–
CC(=O)N(C(C)=O)c1ncnc2c1c(-c1ccc(Cl)cc1)nn2C(C)(C)C	–	–	–	·	–	–
COc1cc(/C=N/Nc2nc3ccccc3o2)cc(OC)c1O	–	–	–	40µM	?	–
O=C(Cc1ccc(F)cc1)Nc1ccc(F)c([N+](=O)[O-])c1	–	–	–	–	–	–
Cc1ccc(C(=O)Oc2cc(-c3ccc4c(c3)OCO4)cc(=O)c3c(C)oc(C)c23)cc1	–	?	·	?	?	?
O=C(O)c1ccccc1/C=N/n1c(C2CCCCC2)n[nH]c1=S	–	–	–	22µM	7.9µM	?
CCC(CC)N1CCN(CC2CC=CCC2)CC1 (stereo unspecified)	?	·	–	10µM	1.8µM	–
CN(C)CCCOC(=O)c1ccc(Br)cc1	–	–	–	45µM	–	–
Cc1cc(OCCn2cncn2)ccc1[N+](=O)[O-]	–	–	–	·	–	–
C=CCOc1ccc(CNCc2ccccc2)cc1	·	·	·	·	·	–
O=C(Nc1cccc2nsnc12)c1ccc(-c2ccc(Br)cc2)o1	–	–	–	39.8µM	–	35.5µM
CC(/C=C/c1ccccc1)=N/NC(=O)c1cc([N+](=O)[O-])cc([N+](=O)[O-])c1	–	–	–	–	–	–
O=C1Cc2ccccc2C(=O)N1CCc1ccccc1	–	–	–	31.6µM	–	–
COc1ccc(Cc2c(-c3ccc(OC)c(OC)c3)nc3c(C)cc(Br)cn23)c(C)c1	·	·	–	·	·	–
CN(C)c1ccc(C(CNC(=O)COc2ccc(Cl)cc2)N2CCOCC2)cc1 (stereo unspecified)	–	–	·	?	–	–
SMILES	HP1b binding inh	BAZ2B inh	PLK1 PBD block	G9a block	JMJD2A Tudor inh	12-LOX inh
Nc1cccc2ccc(C(=O)O)nc12	·	·	·	·	·	–
COc1ncc2nc(-c3cn(C)c4ccccc34)c(=O)n(Cc3ccc(F)cc3)c2n1	·	·	·	–[12.7 µM]	·	–
Cc1nc(NC(=S)NC(=O)c2ccccc2)sc1C(=O)N(C)C	–	–	–	?	–	?
COc1ccc(NC(=O)CSc2cn[nH]n2)cc1OC	–	–	–	35µM	–	–
O=C(Cc1ccc(F)cc1)Nc1cccc(S(=O)(=O)N2CCCC2)c1	–	–	–	–	–	–
Cc1ccc(CNC(=O)c2ccccc2SCC(=O)NCC2CCCCC2)cc1	–	–	–	45µM	–	–
COC(CNC(=O)c1cccc(-n2c(=S)[nH]c3cc(Cl)ccc3c2=O)c1)OC	–	?	–	–	–	1.8µM
CCOc1ccccc1NC(=O)CCNS(=O)(=O)c1ccc(NC(C)=O)cc1	–	–	–	–	–	–
Fc1ccccc1N1CCN(c2nnnn2-c2ccccc2)CC1	–	–	–	–	–	–
COc1cccc(NC(=O)Nc2cc(C(=O)NC(C)C)ccc2N2CC3CC(C2)c2cccc(=O)n2C3)c1 (stereo unspecified)	–	–	3.8µM	–	?	–
Cn1ccc2cc(-c3csc(N4CCC(C(N)=O)CC4)n3)ccc21	–	50.1µM	·	–[12.7 µM]	–	–
O=C(C1CCCN(Cc2ccccc2F)C1)N1CCCC1 (stereo unspecified)	?	56µM	–	40µM	28µM	?
Cc1ccc(Nc2c(-c3ccc(C)cc3)nc3c(C)cccn23)cc1	?	·	·	11µM	?	?
COc1ccc(OC)c(C2C(C(=O)Nc3ccccc3OC)=C(C)Nc3nc(CCCO)nn32)c1 (stereo unspecified)	–	–	–	?	–	–
CCCCn1c(N)c(N(CC)C(=O)c2cc(C)cc(C)c2)c(=O)[nH]c1=O	–	–	–	–	–	–
CC(=O)Nc1ccc(S(=O)(=O)N2CCC(NC(=O)C(Cc3cccc(F)c3)NC(C)=O)CC2)cc1 (stereo unspecified)	–	–	–	–	–	–
C=CCN=c1sc(C(=O)OC)cc(=O)n1CC=C	–	–	29.9µM	–	?	–
O=C(O)CC/C(=C\c1cc([N+](=O)[O-])ccc1Cl)c1nc2ccccc2s1	–	–	–	–	–	–
O=C(CCl)Nc1ccc(N=Nc2ccccc2)cc1	–	39.8µM	–	?	?	?
Cn1c(SCn2nnc3ccccc3c2=O)nc2ccccc2c1=O	·	–	·	50µM	·	·
CC1CCN(Cc2c(O)ccc3c2O/C(=C\c2ccco2)C3=O)CC1	–	50µM	?	5.6µM	–	·
Cc1ccc2nc(N/N=C\c3ccc([N+](=O)[O-])o3)nc(-c3ccccc3)c2c1	–	–	–	–	–	–
Cc1cc(F)ccc1NCc1cccnc1	?	–	?	–[12.7 µM]	–	–
CC1=NN(c2ccccc2)C(=O)C1C=Nc1ccc(N(C)C)cc1 (stereo unspecified)	?	35µM	–	·	45µM	?
Cc1ccc(C)c(OCC(O)CN2CCC(C)CC2)c1C (stereo unspecified)	–	50µM	–	?	–[11.4 µM]	?
SMILES	HP1b binding inh	BAZ2B inh	PLK1 PBD block	G9a block	JMJD2A Tudor inh	12-LOX inh
CCn1c(C)c(C)c2cc(C(=O)Nc3cccc(Cl)c3)ccc21	–	–	–	79.4µM	–	–
CCOC(=O)c1cc(S(=O)(=O)NCc2ccc(OC)cc2)[nH]n1	–	?	·	13µM	?	–
COc1ccccc1C(=O)N1CCC2(CC1)OCCN2S(=O)(=O)c1ccc(F)c(C)c1	·	·	·	·	·	–
CSc1ccc(CCNC(=O)c2c(C)oc3ncn(C)c(=O)c23)cc1	–	–	·	–	–	–
Cc1ccc(C2C3=C(CC(C)(C)CC3=O)NC3=C2C(=O)CC(C)(C)C3)o1	–	–	–	–	–	–
COc1cc(C(Nc2ccccn2)c2ccc3ccc(C)nc3c2O)cc(OC)c1O (stereo unspecified)	?	50µM	2.4µM	?	50µM	·

Source: PubChem BioAssay (National Center for Advancing Translational Sciences (NCATS))
